NPC1 prom act – activates the NPC1 promoter | Huh7 NPC1 promoter luciferase reporter, 24 h | Potency, µM (series often up to 9.22 µM), for inactives: top-dose activation, most hits filed as activators | 320,000 compounds, 2.4% hits | AID 485313; further: % of control where 0% means no effect; nearly all actives have a fitted effect of over 60% in size
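Stable NPC1-promoter luciferase Huh7 line; cpd (DMSO) 24 h, 37 °C, 5% CO2; Amplite luciferase reagent 10 min RT; luminescence readout. qHTS format.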
FLuc counter – inhibits or activates purified firefly luciferase, miR-21 counter-screen. AID 588342. Potency, µM (top dose mostly 57.5 µM), without a hit: top-dose activity change, negative = inhibition, actives largely listed as inhibitors. purified FLuc, Km substrates, luminescence inhibition. P08659. 360,000 compounds, 6.9% hits;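 further: plate controls were vehicle for no effect and reference inhibitor for full effect; nearly all actives have a fitted effect of over 55% in size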
Target sequence (P08659 whole entry, looked up): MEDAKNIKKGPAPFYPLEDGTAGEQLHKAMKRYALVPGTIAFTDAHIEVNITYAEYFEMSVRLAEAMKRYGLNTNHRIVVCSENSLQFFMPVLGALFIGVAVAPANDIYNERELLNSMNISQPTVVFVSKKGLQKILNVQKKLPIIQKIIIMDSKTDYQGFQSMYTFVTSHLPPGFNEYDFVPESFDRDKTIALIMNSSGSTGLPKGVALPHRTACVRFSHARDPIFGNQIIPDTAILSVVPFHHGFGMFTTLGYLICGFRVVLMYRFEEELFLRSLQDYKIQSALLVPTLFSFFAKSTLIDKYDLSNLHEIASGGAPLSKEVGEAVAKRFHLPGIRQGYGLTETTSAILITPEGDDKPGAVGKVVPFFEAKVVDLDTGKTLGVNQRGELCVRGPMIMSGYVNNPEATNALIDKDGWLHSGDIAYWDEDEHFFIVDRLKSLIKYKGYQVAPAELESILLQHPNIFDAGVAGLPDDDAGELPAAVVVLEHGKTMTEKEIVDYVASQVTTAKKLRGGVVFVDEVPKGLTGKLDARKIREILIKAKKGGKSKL
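Biochemical qHTS of compounds, final roughly 60 µM downward over six points, against 10 nM purified firefly luciferase using Km concentrations of substrates (10 uM D-luciferin, 10 uM ATP) in Tris acetate pH 7.5 buffer; luminescence output.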
SMN2 splice up – SMN2 splice variant enhancement; HEK293 SMN2-luciferase splicing reporter, luminescence, 30-36 h; Potency, µM (series often up to 46.1 µM), for the others: at the top dose activity change, positive = activation, usual class: activators; 210,000 compounds, 2.8% hits; further: % of control where 0% means no effect; nearly all actives have a fitted effect of over 55% in size
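qHTS luciferase splicing reporter: luminescence rises when SMN2 exon 7 is included in transfected HEK293 cells. Compound exposure lasted 30-36 h at 37C, with 4.5 mM final sodium butyrate as control, followed by a ONE-Glo read.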
KinaseGlo FLuc – counter-screen: inhibitors of Kinase-Glo firefly luciferase. Potency, µM (doses to about 38.3 µM), for inactives: at the highest dose activity change, negative = inhibition, most hits filed as inhibitors. Q27757. Kinase-Glo luciferase, ATP luminescence, 8 min. 200,000 compounds, 0.28% hits; further: on the % scale 0 is the no-effect control and ±100 the full control effect; nearly all actives have a fitted effect of over 60% in size
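Recombinant Kinase-Glo luciferase, 10 uM ATP (linear range), luciferin; imidazole pH 7.2 / KCl / MgCl2 / Tween / BSA buffer; 8 min RT; luminescence.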
Rab9 promoter act – activators of Rab9 promoter | Huh7 Rab9 promoter-luciferase reporter, luminescence, 24 h | Potency, µM (titrated, usually from 9.22 µM), for the others: at the top dose activation, negative = inhibition, hits mostly activators | 320,000 compounds, 2.8% hits; further: % of control where 0% means no effect; nearly all actives have a fitted effect of over 60% in size
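Cells were plated at 1500 per well in reduced-serum medium with 10% FBS and left 2 h. Compound in DMSO was then added for 24 h at 37 °C. Reporter signal was read by luminescence after 10 min with luciferase detection reagent.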
Numbers without * were called inactive; ? = inconclusive; . = not tested or not shown; [ ] = another dose, or the depositor's remark. The list is not random: actives were taken first. Their share in the collection is about 7.3%. The call rests on the fitted dose curve; in most records, active means well fitted curve in the direction sought with a large enough effect; inconclusive means small, poorly fitted or top-dose-only effect, or another doubt; inactive means no such curve, though single readings can be large; an effect the other way counts as inactive or inconclusive. Potency means the concentration at half of the fitted maximal effect.

SMILES | NPC1 prom act | FLuc counter | SMN2 splice up | KinaseGlo FLuc | Rab9 promoter act
COc1cccc(NC(=O)c2cc3c(-c4ccc(Cl)cc4)nn(C)c3s2)c1 | . | 0% | . | . | .
C[C@@]12C[C@H](O)C3[C@H](CCC4=CC(=O)CC[C@]43C)[C@H]1CC[C@@H]2c1csc(-c2ccccc2)n1 (stereo not given in full) | . | . | -8%[9.22 µM] | -4%[7.66 µM] | .
CCC(C)N(C(=O)CSc1nc(-c2ccccc2)cs1)C1CCS(=O)(=O)C1 (stereo not given) | 1% | 17µM* | -25% | -1% | -5%
Cc1ccc(S(=O)(=O)N2CCCC2C(=O)Nc2ccc(Br)cc2)cc1 (stereo not given) | . | -1% | -88% | . | .
O=C(CSc1ccc(-c2ccc(-n3cccn3)cc2)nn1)Nc1ccccc1F | 13% | 0.6µM* | . | . | 2%
CCOc1cccc(C(=O)NC(=S)Nc2cccnc2)c1 | 18% | ? | 17% | 0% | 22%
O=S(c1ccccc1)c1ccc2nnnn2n1 (stereo not given) | . | . | . | 1% | .
CC(=O)c1ccc(N=Nc2ccc(N(C)C)cc2)cc1 | 0.56µM* | 0.3µM* | 14% | ? | 0.4µM*
COc1cc(NC(=O)c2cc(-c3cccc(OC)c3)n[nH]2)cc(OC)c1 | . | 12µM* | . | . | .
COc1ccc(N2CCN(C(=O)c3ccc(-c4nc5ccccc5s4)o3)CC2)cc1 | 2% | 9.5µM* | . | . | 18%
CC(=O)c1ccc(Nc2nc(C)cc(C)n2)cc1 | ? | 27µM* | . | . | ?
Cc1nn(C(C)C(=O)NC2CCCCC2)c(=O)c2c1sc1ccccc12 (stereo not given) | . | 9.5µM* | . | . | .
COc1cccc(NC(=O)Nc2ccc3c(c2)OCO3)c1 | 2µM* | 7.6µM* | . | . | 1.4µM*
COC(=O)c1c(C)oc2c1cc(NS(=O)(=O)c1c(C)cc(C)cc1C)c1ccccc12 | . | ? | -4% | . | .
CC1=CC(c2ccccc2)=Nc2ccc(C)cc2N1 | 3.5µM* | 6.7µM* | 10µM* | -25% | 4µM*
O=C(OC1CCc2ccccc2C1=O)c1ccccc1O (stereo not given) | -4% | 12µM* | 5% | -12% | -5%
Cc1nc2oc3ccc(F)cc3c(=O)c2cc1C(=O)O | -1% | ? | . | . | -7%
CCn1c(SCC(=O)Nc2nc(-c3ccc(C)cc3)cs2)nnc1-c1ccccc1 | 0% | 24µM* | -24% | -1% | -24%
O=C(NNc1nc(-c2ccc(Br)cc2)cs1)c1ccco1 | 15% | 8.5µM* | -27% | 0% | ?
CCOc1ccc(NC(=O)c2oc3ccccc3c2NC(=O)C(C)(C)C)cc1 | . | -1% | -16% | . | .
CC(=O)NCCCNc1ccc([N+](=O)[O-])cc1 | 15% | 19µM* | ? | 5% | 16%
C/C(=N/Nc1ccc2ccccc2n1)c1ccccc1O | . | . | ? | -10%[7.66 µM] | .
Cc1cccc2c1N(CCOc1ccc(C(C)(C)C)cc1)C(=O)C2=O | 0% | ? | -7% | -1% | 14%
Cc1cc(C(=O)N/N=C/c2ccc([N+](=O)[O-])s2)n[nH]1 | 4% | -2% | . | . | -14%
CCOC(=O)c1ccc(N=c2scc(C)n2CC)cc1 | ? | 11µM* | 25µM* | 2% | 2µM*
SMILES | NPC1 prom act | FLuc counter | SMN2 splice up | KinaseGlo FLuc | Rab9 promoter act
COc1cccc(NC(=O)c2sc3nc(C)c(C(=O)Nc4ccc(C)cc4C)c(-c4ccc(Br)cc4)c3c2N)c1 | . | -5% | 13µM* | . | .
CC(=O)Nc1ccc2c(c1)nc(C)n2Cc1ccccc1 | -1% | -2% | . | . | -1%
CN(C)c1ccc(/C=C(\C#N)c2nc(-c3ccc(Cl)c(Cl)c3)cs2)cc1 | . | 4% | 7% | . | .
CCN(CC)CCOC(=O)c1ccc(NC(=O)c2cn(-c3ccccc3)nc2-c2cccs2)cc1 | 9% | 6µM* | -100% | -4% | 19%
CCOc1ccc(-n2c(=O)c3c4c(sc3n(Cc3cccc(Cl)c3)c2=O)CCCC4)cc1 | . | -1% | 6% | . | .
Cc1cc(/C=C(\C#N)c2nnc(N3CCOCC3)n2-c2ccccc2)c(C)n1-c1ccccc1 | 0% | 17µM* | -18% | 1% | -7%
Cc1ccc(CCNC(=O)CCCn2c(=O)c3ccccc3n(Cc3ccccc3C#N)c2=O)cc1 | . | -2% | -13% | . | .
CCN1CCN(c2ccc(NC(=O)c3cc4ccccc4cc3OC)cc2C)CC1 | 29% | 8.5µM* | . | . | ?
CC(C)CCNC(=O)C1CC(c2cccc([N+](=O)[O-])c2)=NO1 (stereo not given) | 3% | 0% | -17% | 0% | 9%
O=C(CCS(=O)(=O)c1cc(Br)cc2c1N(C(=O)C1CC1)CC2)N1CCN(c2ccccc2)CC1 | . | -10% | -5% | . | .
O=C(CCSCCc1ccccn1)Nc1ccccc1C(F)(F)F | . | -5% | . | . | .
CCOC(=O)N/N=C/c1cc(C)n(-c2ccccc2)c1C | 24% | 11µM* | -15%[1.84 µM] | -3% | ?
COC(=O)c1oc2ccc(Br)cc2c1-n1cccc1 | -3% | 2% | -5% | -5% | -1%
Oc1ccc(Br)cc1-c1cc(-c2ccc(Cl)cc2)n[nH]1 | -3% | ? | ? | -1% | -1%
S=C(Nc1ccc(Cl)cc1)c1nc2ccccc2[nH]1 | 3.2µM* | 3.8µM* | 14µM* | -9% | 1.8µM*
COc1ccc(N2CCN(C(=O)c3cc4c(=O)oc5ccc(C)cc5c4s3)CC2)cc1 | . | -5% | 6% | . | .
CCN(CC)c1ccc(NC(=O)c2ccc(Br)o2)c(C)c1 | 15% | -21% | 12% | 1% | 0%
O=c1oc(Nc2cccc(F)c2)nc2ccccc12 | 2.2µM* | ? | ? | 0% | 2.2µM*
Cc1ccc(CNC(=O)c2cnc3c(-c4ccc(F)cc4)c(C)nn3c2C)o1 | . | -1% | . | . | .
O=C(NCCOc1ccccc1)c1ccccc1Cl | 0.63µM* | 8.5µM* | . | . | 0.45µM*
COC(=O)c1sc2cccc(F)c2c1S(=O)(=O)N1CCN(c2cccc(OC)c2)CC1 | . | 5% | . | . | .
Cc1cccc(NCc2nc3ccccc3n2Cc2ccccc2)c1 | 12% | 24µM* | 1% | -5% | 4%
CN(C)c1ccc(/C=N/NC(=O)c2sccc2-n2cccc2)cc1 | ? | ? | 20% | 0% | 4µM*
CCOC(=O)c1ccc(-c2ccc3[nH]c4ccccc4c(=O)c3c2)cc1F | ? | 0.54µM* | . | . | -3%
O=C(CSCc1ccco1)N1CCc2ccccc21 | 2.8µM* | 9.5µM* | . | . | 3.5µM*
CCOc1ccc(C(=O)N2CCCC(c3nc(-c4cccs4)no3)C2)cc1 (stereo not given) | 1% | 21µM* | . | . | 3%
COc1ccc(-c2cc(C(F)(F)F)nc(SCC(=O)N3CCCCC3)n2)cc1 | . | -3% | 8% | . | .
CC(C)(C)n1ncc2c(=O)n(Cc3c(F)ccc(Cl)c3Cl)cnc21 | . | 13µM* | . | . | .

High-throughput results (PubChem)
